Assay results: PubChem BioAssay AID1159580 (chemical genetic matrix, 2015)
Screen size: about 5,500 compounds; about 2,000 (36%) were called active. Not shown: some 18% with an inconclusive outcome. No stated cut-off is given here; in the data, active means normalized growth mostly below about 0.91 (no sharp cut-off); inconclusive means no clear call, values can overlap the other calls; inactive means mostly above about 0.92. The list shows a part of the results.

Test: chemical genetic growth profiling, strain panel (AID 1159580);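 further: tested at 20 µM; growth read once vehicle control cultures reached saturation at 30 °C; 1 = growth at the plate median or of vehicle wells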
Details: growth OD
[1] = S. cerevisiae deletion strains, locus YAL013W, strain DEP1, stronger effect = lower value
[2] = S. cerevisiae deletion strains, locus YBR229C, strain ROT2, stronger effect = lower value
[3] = S. cerevisiae deletion strains, locus YDL101C, strain DUN1, stronger effect = lower value
[4] = S. cerevisiae deletion strains, locus YDR150W, strain NUM1, stronger effect = lower value
[5] = S. cerevisiae deletion strains, locus YEL061C, strain CIN8, stronger effect = lower value
[6] = S. cerevisiae deletion strains, locus YGR078C, strain PAC10, stronger effect = lower value
[7] = S. cerevisiae deletion strains, locus YHR030C, strain SLT2, stronger effect = lower value
[8] = S. cerevisiae deletion strains, locus YHR087W, strain rtc3, stronger effect = lower value
[9] = S. cerevisiae deletion strains, locus YJR043C, strain POL32, stronger effect = lower value
[10] = S. cerevisiae deletion strains, locus YJR075W, strain HOC1, stronger effect = lower value
[11] = S. cerevisiae deletion strains, locus YLR039C, strain RIC1, stronger effect = lower value
[12] = S. cerevisiae deletion strains, locus YLR058C, strain SHM2 (second series), stronger effect = lower value
[13] = S. cerevisiae deletion strains, locus YLR085C, strain ARP6, stronger effect = lower value
[14] = S. cerevisiae deletion strains, locus YLR262C, strain YPT6, stronger effect = lower value
[15] = S. cerevisiae deletion strains, locus YML094W, strain GIM5, stronger effect = lower value
[16] = S. cerevisiae deletion strains, locus YMR219W, strain ESC1, stronger effect = lower value
[17] = S. cerevisiae deletion strains, locus YMR263W, strain SAP30, stronger effect = lower value
[18] = S. cerevisiae deletion strains, locus YNL153C, strain GIM3, stronger effect = lower value
[19] = S. cerevisiae deletion strains, locus YNL298W, strain CLA4 (second series), stronger effect = lower value
[20] = S. cerevisiae deletion strains, locus YNL322C, strain KRE1, stronger effect = lower value
[21] = S. cerevisiae deletion strains, locus YNR030W, strain Alg12, stronger effect = lower value
[22] = S. cerevisiae deletion strains, locus YOL006C, strain TOP1, stronger effect = lower value
[23] = S. cerevisiae deletion strains, locus YPL055C, strain LGE1, stronger effect = lower value
[24] = S. cerevisiae deletion strains, locus YPL241C, strain CIN2, stronger effect = lower value
[25] = S. cerevisiae deletion strains, locus YPR135W, strain CTF4, stronger effect = lower value
[26] = S. cerevisiae strains, strain wild type, stronger effect = lower value

Measured: normalized growth

FC(F)(F)c1cc(-c2ccc(Cl)cc2)nc2cc(C3CC3)nn12
inactive: [1] 1.03 | [2] 1.01 | [3] 1.03 | [4] 0.99 | [5] 1 | [6] 1.03 | [7] 1.16 | [8] 1.02 | S. cerevisiae deletion strains, locus YJL187C, strain SWE1, stronger effect = lower value 1.01 | [9] 1.04 | [10] 1.01 | [11] 1.01 | [12] 1.02 | [13] 1.05 | [14] 1.06 | [15] 1.02 | [16] 1.01 | [17] 1.01 | [18] 1.02 | [19] 1.05 | [20] 1.02 | [21] 1.01 | [22] 1.08 | [23] 1.03 | [24] 1.02 | [25] 1.15 | [26] 0.997

Cc1cc(C(F)(F)F)n2nc(-c3ccc(C(C)(C)C)cc3)cc2n1
inactive: [1] 0.996 | [2] 1.02 | [3] 0.983 | [4] 0.965 | [5] 0.993 | [6] 1.01 | [7] 0.963 | [8] 1.01 | [9] 1.01 | [10] 0.994 | [11] 0.965 | [12] 1 | [13] 0.899 | [14] 0.964 | [15] 0.958 | [16] 0.999 | [17] 1.05 | S. cerevisiae deletion strains, locus YMR307W, strain GAS1, stronger effect = lower value 0.868 | [18] 1.01 | [19] 0.98 | [20] 0.988 | [21] 0.976 | [22] 0.984 | [23] 1.06 | [24] 0.902 | [25] 1.08 | [26] 0.986
